HDAC3 inhib: blocks human histone deacetylase 3. O15379. recombinant HDAC3, fluorogenic peptide/trypsin coupled, fluorescence. inhibition, % at 8.3 µM. 320,000 compounds, 0.15% hits. AID 2718; in the data active = inhibition above about 26%, passing the limit was not always enough; inconclusive = no clear call, values can overlap the other calls
SIRT5 block: blocks human SIRT5 desuccinylation of peptide; Q9NXA8; Purified SirT5, succinyl-peptide AMC, trypsin-coupled fluorescence; inhibition, % at 15 µM; 330,000 compounds, 1.1% hits; AID 652115; in the data active = inhibition above about 15%; inconclusive = no clear call, values can overlap the other calls
PDI turbidity: blocks human protein disulfide isomerase activity; PDI insulin aggregation turbidity, A650, 90 min; inhibition, % at 10 µM; 350,000 compounds, 0.052% hits; AID 588391;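 active = mean inhibition across replicates of 30% or more, whatever share of single replicates reach that level; inconclusive = mean inhibition below 30% while every single replicate reaches 30%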
ERp5 inh: blocks human ERp5 reductase activity on insulin; Q15084; ERp5 insulin aggregation, absorbance 650 nm, 90 min; inhibition, % at 9.99 µM; 350,000 compounds, 0.05% hits; AID 651711;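 active = mean replicate inhibition above about 25%, with every replicate also reaching it, limit read from the data, passing the limit was not always enough; inconclusive = only one of those two criteria met; inactive = neither criterion met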
ERAP1 inh: blocks human ERAP1 aminopeptidase activity; 340,000 compounds, 0.15% hits; recombinant ERAP1, Leu-AMC fluorescence, 60 min; inhibition, % at 10.7 µM; AID 652197;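 active = mean replicate inhibition of at least 30%, or all replicates individually reaching that 30% level; inactive = mean below 30% and not every replicate reaching it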;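 also: 0% = neutral control wells and 100% = L-leucinethiol positive control wells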
Target sequence (Q9NZ08 whole entry, looked up): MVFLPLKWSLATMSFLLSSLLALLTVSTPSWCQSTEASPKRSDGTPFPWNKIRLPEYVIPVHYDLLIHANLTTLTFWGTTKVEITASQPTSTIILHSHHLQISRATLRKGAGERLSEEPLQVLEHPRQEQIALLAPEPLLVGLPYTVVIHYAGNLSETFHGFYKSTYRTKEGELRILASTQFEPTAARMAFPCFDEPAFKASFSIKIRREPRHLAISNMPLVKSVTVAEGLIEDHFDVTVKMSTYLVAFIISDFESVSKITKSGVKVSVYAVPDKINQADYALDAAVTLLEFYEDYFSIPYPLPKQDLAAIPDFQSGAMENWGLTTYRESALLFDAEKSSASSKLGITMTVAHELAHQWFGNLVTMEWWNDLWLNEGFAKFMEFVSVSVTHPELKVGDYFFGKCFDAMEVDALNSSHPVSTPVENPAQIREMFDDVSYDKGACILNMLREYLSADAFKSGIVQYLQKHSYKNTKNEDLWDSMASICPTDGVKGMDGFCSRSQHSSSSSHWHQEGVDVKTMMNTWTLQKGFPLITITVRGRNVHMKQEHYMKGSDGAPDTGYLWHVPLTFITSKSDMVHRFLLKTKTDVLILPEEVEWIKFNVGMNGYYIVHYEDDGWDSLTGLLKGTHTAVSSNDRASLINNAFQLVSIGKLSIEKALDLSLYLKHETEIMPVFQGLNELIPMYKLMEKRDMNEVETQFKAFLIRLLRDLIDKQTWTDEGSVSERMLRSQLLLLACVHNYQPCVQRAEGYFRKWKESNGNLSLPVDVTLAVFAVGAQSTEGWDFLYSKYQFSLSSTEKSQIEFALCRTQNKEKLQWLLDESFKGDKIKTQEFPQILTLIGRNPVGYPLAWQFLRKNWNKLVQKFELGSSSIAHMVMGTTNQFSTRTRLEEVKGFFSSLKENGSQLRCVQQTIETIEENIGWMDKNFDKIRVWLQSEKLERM
* = called active by the depositor; ! = not active in a repeat. Only a selection was taken, and hits are over-represented in it overall.

Cc1c2c(n3c(nc4ccccc43)c1C#N)N(CCN(C)C)CC2 was read as HDAC3 inhib -85.4, SIRT5 block -41.5, PDI turbidity -1.4, ERp5 inh -0.3 and ERAP1 inh 31.2*.
For COCCCn1c(C(=O)NC2CCCCC2C)cc2c(=O)n3cccc(C)c3nc21 (stereo not drawn) the results were HDAC3 inhib -4.5, SIRT5 block -11.2, PDI turbidity -6.3, ERp5 inh 5.2 and ERAP1 inh 1.0.
For CCS(=O)(=O)N1CC2(CN(Cc3cccc(Cl)c3)[C@H](CO)c3c2c2ccc(OC)cc2n3C)C1 the results were SIRT5 block 25.6*, ERp5 inh -4.2 and ERAP1 inh -2.5.
COCC(=O)Nc1ccc2c(c1)C(=O)N(C)C[C@@H](OC)[C@H](C)CN(CCc1ccccc1)[C@H](C)CO2 was read as SIRT5 block 0.6, ERp5 inh 0.9 and ERAP1 inh 0.0.
For C[C@@H]1CCCCO[C@H](CN(C)S(C)(=O)=O)[C@H](C)CN([C@@H](C)CO)C(=O)c2cc(NS(=O)(=O)c3ccc(Cl)cc3)ccc2O1 the results were SIRT5 block -4.5, ERp5 inh -4.0 and ERAP1 inh -1.2.
For O=C(C[C@H]1CC[C@H](NC(=O)c2ccc3c(c2)OCO3)[C@H](CO)O1)NCc1ccc(F)cc1 the results were SIRT5 block 2.7, ERp5 inh 12.7 and ERAP1 inh -0.7.
`C[C@@]12C(=O)Nc3ccc(Cl)cc3C(=O)N1[C@H]1c3cc(Cl)ccc3OC[C@@H]1[C@@H]2c1ccccc1` gave HDAC3 inhib 2.5, PDI turbidity 0.2, ERp5 inh -6.9 and ERAP1 inh 1.2.
COc1ccc(C#Cc2ccc3c(c2)O[C@@H](CN(C)C(=O)Nc2cccc(OC)c2)[C@H](C)CN([C@@H](C)CO)S3(=O)=O)cc1 was read as SIRT5 block 16.1*!, PDI turbidity 5.3, ERp5 inh -1.8 and ERAP1 inh 0.5.
Screening C[C@@H]1CN([C@H](C)CO)S(=O)(=O)c2ccc(C#CC(C)(C)O)cc2O[C@@H]1CN(C)Cc1ccc(-c2ccccc2)cc1 returned SIRT5 block 20.4*, ERp5 inh 4.8 and ERAP1 inh 2.5.
CS(=O)(=O)N(CC(=O)N1CCN(Cc2ccccc2)CC1)c1cccc(F)c1 was read as HDAC3 inhib 2.6, SIRT5 block 19.2*, PDI turbidity -3.4, ERp5 inh 1.3 and ERAP1 inh -5.7.
Screening C[C@H](CO)N1C[C@H](C)[C@H](CN(C)C(=O)Nc2ccc(F)cc2)Oc2ccc(NC(=O)Nc3ccc(F)cc3)cc2C1=O returned SIRT5 block 23.5*, ERp5 inh -0.4 and ERAP1 inh 0.2.
Screening Cc1c2c(n3c(nc4ccccc43)c1C#N)N(CCCN(C)C)CC2 returned HDAC3 inhib -111.0, SIRT5 block -48.6, PDI turbidity 1.7, ERp5 inh -1.5 and ERAP1 inh 70.7*.
`CCN1[C@@H]2c3ccc(-c4cccc(F)c4)c(=O)n3C[C@H]1[C@H](CO)[C@H]2C(=O)NCCCN(C)C` gave SIRT5 block -2.7, ERp5 inh -4.7 and ERAP1 inh 2.7.
For COc1cc(CN2[C@@H]3CNC[C@H]2C3c2ccc(-c3cccc(C)c3)cc2)cc(OC)c1 (stereo partly drawn) the results were SIRT5 block 3.6 and ERp5 inh -2.0.
CCOc1ccc(OCC(=O)Nc2ccc(S(=O)(=O)Nc3cc(C)nc(C)n3)cc2)cc1 was read as HDAC3 inhib 2.5 and PDI turbidity -3.0.
O=C(Nc1ccc(F)cc1)N1C[C@H]2[C@@H](c3ccccc31)[C@H](CO)N2C(=O)c1cccnc1 was read as SIRT5 block 5.4 and ERp5 inh -4.1.
CCc1cc(CNC(=O)CCc2nnc(CCCc3ccccc3)o2)on1 was read as SIRT5 block 19.5*, PDI turbidity -7.0, ERp5 inh -1.4 and ERAP1 inh -4.8.
`COCC#Cc1cnc2c(c1)C(=O)N([C@H](C)CO)C[C@@H](C)[C@H](CN(C)C(=O)Cc1ccccc1)O2` gave SIRT5 block 31.4*, ERp5 inh -4.4 and ERAP1 inh -3.8.
`C[C@@H]1CN([C@@H](C)CO)C(=O)c2cc(-c3cccc(F)c3)cnc2O[C@H]1CN(C)C` gave SIRT5 block 20.2*, ERp5 inh -6.1 and ERAP1 inh -0.4.
For O=C1/C(=C\c2cc([N+](=O)[O-])ccc2O)SC(=S)N1Cc1ccc(Cl)cc1 the results were HDAC3 inhib 0.1, SIRT5 block 15.7*, PDI turbidity 0.4, ERp5 inh 1.7 and ERAP1 inh -0.8.
`O=C(NCC[C@@H]1CC[C@H](NS(=O)(=O)c2cccc(F)c2)[C@@H](CO)O1)C1CCCCC1` gave SIRT5 block 2.8, ERp5 inh -7.1 and ERAP1 inh 0.3.
`CC(=O)N1CCC2(CC1)C/C(=N\NC(=S)Nc1ccccc1C)c1cc(O)ccc1O2` gave HDAC3 inhib -4.4, SIRT5 block 20.8*, PDI turbidity 1.0, ERp5 inh 1.7 and ERAP1 inh -3.0.
`O=C(N[C@@H]1CC[C@@H](CCn2cc(-c3ccccn3)nn2)O[C@H]1CO)c1ccc(F)cc1` gave SIRT5 block 4.1, ERp5 inh -3.0 and ERAP1 inh -5.2.
`COc1cc(/C=C2\SC(=S)N(CC(=O)O)C2=O)ccc1OC(=O)c1ccco1` gave HDAC3 inhib 20.4, PDI turbidity 8.8, ERp5 inh 0.0 and ERAP1 inh 1.2.
`C[C@@H]1CN([C@H](C)CO)C(=O)c2ccccc2-c2ccccc2CO[C@@H]1CN(C)S(=O)(=O)c1ccsc1` gave SIRT5 block -1.3, ERp5 inh -8.5 and ERAP1 inh 0.7.
C/C(=N/Nc1ncc(Br)cn1)c1ccc(Br)cc1 was read as HDAC3 inhib -2.2, SIRT5 block -1.0, PDI turbidity -0.2, ERp5 inh -6.6 and ERAP1 inh -3.2.
C[C@@H]1CN([C@@H](C)CO)S(=O)(=O)c2ccc(C3=CCCC3)cc2O[C@H]1CN(C)Cc1cccnc1 was read as SIRT5 block -2.0, ERp5 inh -2.4 and ERAP1 inh 3.9.
C[C@H](CO)N1C[C@H](C)[C@@H](CN(C)C(=O)C2CCOCC2)Oc2ncc(-c3ccccc3)cc2C1=O was read as SIRT5 block 20.8*, ERp5 inh -3.3 and ERAP1 inh -0.2.
Screening Cc1noc(C)c1S(=O)(=O)N(C)C[C@@H]1OCCCC[C@H](C)Oc2ccc(NC(=O)c3ccccc3)cc2C(=O)N([C@@H](C)CO)C[C@H]1C returned SIRT5 block 2.8, ERp5 inh -3.5 and ERAP1 inh 0.5.
Cc1ccc(S(=O)(=O)N(C)C[C@H]2OCCCC[C@H](C)Oc3ccc(NS(=O)(=O)c4cn(C)cn4)cc3C(=O)N([C@H](C)CO)C[C@@H]2C)cc1 was read as SIRT5 block -0.4, ERp5 inh -2.6 and ERAP1 inh 2.3.
Screening O=C(Cc1ccccn1)N1CC(=O)N2[C@@H](CO)[C@H](c3ccc(C#CC4CCCC4)cc3)[C@@H]2C1 returned SIRT5 block -7.3, ERp5 inh 3.8 and ERAP1 inh 31.9*.
Screening C[C@@H]1CN([C@H](C)CO)C(=O)c2cccc(NS(=O)(=O)c3ccc(F)cc3)c2O[C@H]1CN(C)Cc1ccncc1 returned SIRT5 block -1.9, ERp5 inh -4.3 and ERAP1 inh 1.3.

Assay outcomes (PubChem)
